Consider 19 molecules from ChEMBL document CHEMBL3988442, “University of Dundee, Small-Polar-MMV Screening Library” (2021).

In this test the target is Sialic acid-binding Ig-like lectin 9 (Homo sapiens) (UniProt Q9Y336). Briefly: Hs-Siglec9 ALPHAscreen SOP 20170721. Set-up: scale not given: direction of the effect not stated beside the values. To be noted: 10 µM. (Bead proximity is the source of the signal in Alpha formats.)
Sequence of Sialic acid-binding Ig-like lectin 9 (Homo sapiens) (Q9Y336 whole entry): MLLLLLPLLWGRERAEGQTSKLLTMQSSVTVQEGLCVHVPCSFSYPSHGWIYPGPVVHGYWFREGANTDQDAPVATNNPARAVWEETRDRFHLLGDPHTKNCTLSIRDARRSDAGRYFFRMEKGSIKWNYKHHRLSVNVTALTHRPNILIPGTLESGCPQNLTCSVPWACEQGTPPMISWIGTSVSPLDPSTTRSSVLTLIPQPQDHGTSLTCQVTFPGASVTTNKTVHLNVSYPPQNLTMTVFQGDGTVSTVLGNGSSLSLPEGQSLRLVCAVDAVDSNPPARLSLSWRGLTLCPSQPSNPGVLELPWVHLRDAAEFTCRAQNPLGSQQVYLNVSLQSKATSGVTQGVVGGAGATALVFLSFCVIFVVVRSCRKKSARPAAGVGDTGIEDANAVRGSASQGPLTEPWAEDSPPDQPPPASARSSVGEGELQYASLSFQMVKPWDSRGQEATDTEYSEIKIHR
As for `O=C(c1cnccn1)N1CCN(Cc2ccncc2)c2ncccc2C1`, the Percent Effect is 4.53%.
As to `CS(=O)(=O)N1CCCCCC1C1CCN(c2ncccn2)CC1` (centres undefined), the Percent Effect worked out at 1.83%.
Consider `Cc1noc([C@@H]2CC[C@@H]3[C@@H](CCN3S(=O)(=O)c3cccnc3)O2)n1`, for which the Percent Effect was -4.15%.
Turning to `COc1ccc(-c2noc(C(=O)NCCN3CCCCC3)n2)cc1OC`, the Percent Effect is 5.74%.
Consider `CNC(=O)[C@H]1C[C@H]2OCC[C@H]2N(Cc2ccc(C)o2)C1`, for which the Percent Effect came out at 0.238%.
As for `N#Cc1ccc(F)c(CN2CCCC2Cn2cccn2)c1` (centres undefined), the Percent Effect is 13.8%.
Consider `CC(C)CN1CCC(c2nc3c([nH]2)CC(C)(C)CNC3=O)C1` (centres undefined), for which the Percent Effect came to 5.96%.
On to `CSc1cc2c(cc1NC(=O)NCC(C)(C)C(N)=O)OCCO2`, for which the Percent Effect is -2.41%.
Regarding `CC(C)C1CN(C(=O)c2ccc(C(N)=O)cc2)CCS1` (centres undefined), the Percent Effect was determined as 3.92%.
The figure for `Cc1ccc(-c2cc(CNC(=O)N3CCOC(C)C3)on2)cc1` (centres undefined) is -10.1%; for `Cn1cc(N2CC3(CCN(Cc4cccs4)CC3)OCC2=O)cn1` it is 15.7%; for `CCc1noc(C2CCN(C(=O)CCn3nc(C)cc3C)CC2)n1` it is 12.9%.
Take `NC(=O)COc1cccc(C(=O)N2CCCC(n3ccnc3)C2)c1` (centres undefined): the Percent Effect amounted to 11.8%.
For the molecule `CCCc1cc(C(=O)N(C)Cc2cccc3ncccc23)n(C)n1`, the Percent Effect was determined as 20.3%.
`CCOCC1CN(Cc2ccoc2)Cc2nn(CC3CC3)cc21` (centres undefined): the Percent Effect was -1.13%.
For the molecule `Cn1nc(C2CCCN(Cc3ccsc3)C2)c2nccnc21` (centres undefined), the Percent Effect was -2.94%.
Regarding `CCS(=O)(=O)N1CCOC2(CCCN(c3ccc(C)nn3)C2)C1` (centres undefined), the Percent Effect is 2.28%.
`CCN(CCC(F)(F)F)C(=O)Nc1cccc(N2CCOCC2)c1`: the Percent Effect amounted to 14.9%.
`Cc1nn(C)cc1CN1CCC(C2Nc3ccccc3S(=O)(=O)N2)CC1` (centres undefined): the Percent Effect is 2.59%.
